RORg inh: qHTS for inhibitors of ROR gamma transcriptional activity. Nuclear receptor ROR-gamma (Mus musculus), P51450. Drosophila S2 Gal4-RORgamma UAS-luciferase reporter, 20 h. Potency, µM (series often up to 53.6 µM), inactives show at the highest dose activity change, negative = inhibition, usual class: inhibitors. actives 5.4% (n = 310,000). AID 2551, 2010; note: potency is the fitted concentration of half-maximal effect; % is set by controls: 0 for no effect and ±100 for the full control effect; nearly all actives have a fitted effect of over 60% in size
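Compounds are pin-transferred onto Drosophila Schneider cells expressing a copper-inducible Gal4–ROR gamma transactivation domain fusion. After 1 hr, copper sulfate is added to 700 uM final; luciferase is read 20 hr later.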
Gal4-VP16 FLuc: VP16 counterscreen qHTS for inhibitors of ROR gamma transcriptional activity | Drosophila S2 Gal4-VP16 UAS-luciferase, luminescence, 20 h | Potency, µM (top dose mostly 53.6 µM), for the others: at the top dose activity, negative = inhibition, most hits filed as inhibitors | actives 3.5% (n = 310,000) | AID 2546, 2010;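 note: Gal4-VP16 expression switched on by copper sulfate through the metallothionein promoter; potency is the fitted concentration of half-maximal effect; % is set by controls: 0 for no effect and ±100 for the full control effect; nearly all actives have a fitted effect of over 50% in size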
Six1-Eya2 inh: qHTS Assay for Inhibitors of the Six1/Eya2 Interaction. Homeobox protein SIX1 (Homo sapiens) + Protein phosphatase EYA2 (Homo sapiens), …. actives 0.56% (n = 360,000). activity change, % (no concentration beside the values). AID 651725, 2012. AlphaScreen GST-Six1/His-Eya2 binding, biochemical; active compounds read low; in the data active = activity change below about -65%; inconclusive = mostly about -30% to -63%; note: % is set by controls: 0 for no effect and ±100 for the full control effect
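GST-Six1 + His-Eya2 (5X stock: 250/500 nM); Tris pH 8.0, 300 mM NaCl, 0.05% BSA, 0.02% Tween 20; GSH donor/Ni acceptor beads; 1 h 37 °C dark; AlphaScreen readout.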
CBFb RUNX1 block: qHTS Assay for Compounds Blocking the Interaction Between CBF-beta and RUNX1 for the Treatment of Acute Myeloid Leukemia. AlphaScreen CBFb-His/RUNX1-biotin binding, biochemical. 230,000 tested, under 10 active. Potency, µM (titrated, usually from 59.8 µM), for inactives: at the highest dose activity, negative = inhibition, most hits filed as inhibitors. AID 1477, 2009; note: % of control where 0% means no effect
Target sequence (Q01196 whole entry, looked up): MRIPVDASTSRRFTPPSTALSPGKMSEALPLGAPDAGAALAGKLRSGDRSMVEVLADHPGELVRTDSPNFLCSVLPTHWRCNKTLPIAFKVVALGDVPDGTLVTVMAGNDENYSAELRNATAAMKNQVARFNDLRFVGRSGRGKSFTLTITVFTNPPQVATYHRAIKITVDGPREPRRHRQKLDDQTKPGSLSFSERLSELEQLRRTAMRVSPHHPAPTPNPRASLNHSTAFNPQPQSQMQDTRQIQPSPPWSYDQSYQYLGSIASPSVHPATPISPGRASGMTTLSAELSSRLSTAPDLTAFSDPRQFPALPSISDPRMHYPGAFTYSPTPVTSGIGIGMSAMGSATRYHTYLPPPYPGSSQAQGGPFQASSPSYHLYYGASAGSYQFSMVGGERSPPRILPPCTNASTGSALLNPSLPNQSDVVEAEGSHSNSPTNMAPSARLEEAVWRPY
Target sequence (Q13951 whole entry, looked up): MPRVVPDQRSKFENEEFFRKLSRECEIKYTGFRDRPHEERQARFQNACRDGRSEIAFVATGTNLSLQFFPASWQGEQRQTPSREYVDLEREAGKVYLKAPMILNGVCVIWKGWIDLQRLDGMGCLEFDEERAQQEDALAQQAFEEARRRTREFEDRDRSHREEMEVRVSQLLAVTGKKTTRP
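Inhibition was taken as any reduction in AlphaScreen signal from the CBF-beta–RUNX1 pair (His and biotin tags, 30 nM each), measured after compound (15 min) and bead (90 min) incubations at room temperature.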
CtBP-E1A blk: qHTS Assay for Inhibitors of the CtBP/E1A Interaction. AlphaScreen GST-E1A/His-CtBP binding, 1536-well; active compounds read low. activity change, % (no concentration beside the values). actives 0.49% (n = 340,000); in the data active = activity change below about -65%; inconclusive = mostly about -30% to -63%; note: % is set by controls: 0 for no effect and ±100 for the full control effect
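AlphaScreen with 125 nM GST-E1A and 125 nM His-CtBP (5X stocks) in Tris pH 8.0, 300 mM NaCl, BSA, Tween 20, TCEP. Compounds preincubated 2 h at 37 deg C, then glutathione donor/nickel acceptor beads added for 1 h at 37 deg C in dark.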
MBNL1 CUG block: qHTS Assay for Inhibitors of MBNL1-poly(CUG) RNA binding. AID 2675, 2010. TR-FRET MBNL1-His/biotin-(CUG)12 binding, 665/545 ratio. Potency, µM (doses to about 57.5 µM), for inactives: top-dose activity change, negative = inhibition, usual class: inhibitors. Muscleblind-like protein 1 (Homo sapiens), Q9NR56. actives 0.036% (n = 280,000); active = well fitted inhibition curve with a large enough effect in the signal ratio, with a control signal flat, not every such curve was filed as active; inconclusive = small, poorly fitted or top-dose-only effect, or effect the other way, or a change in a side signal; inactive = no such curve, though single readings can be large or run the other way; the % refers to the signal ratio; note: potency is the fitted concentration of half-maximal effect; % is set by controls: 0 for no effect and ±100 for the full control effect
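Ratiometric TR-FRET (665 over 545 nm, excitation 340 nm) tracks disruption of MBNL1-His/biotin-(CUG)12 complex after 60 min at room temperature, with compounds at 92 nM to 58 uM final.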
Numbers without * were called inactive; ? = inconclusive; / = not tested or not shown; [ ] = remark or other dose. Most compounds without a hit are left out; they make up all but 5.5% or so of the library. Unless noted, calls come from the whole dose curve; as a rule, active = well fitted curve in the direction sought with a large enough effect; inconclusive = small, poorly fitted or top-dose-only effect, or another doubt; inactive = no such curve, though single readings can be large; an effect the other way counts as inactive or inconclusive.

SMILES | RORg inh | Gal4-VP16 FLuc | Six1-Eya2 inh | CBFb RUNX1 block | CtBP-E1A blk | MBNL1 CUG block
Oc1cccc(NC(=S)Nc2ccc(SC(F)F)cc2)c1 | -9.8% | 4.3% | -2.0 | -0.5% | -5.0 | /
CN(C)/C(=N\S(=O)(=O)c1ccccc1)c1ccc(F)cc1 | 2.8% | -1.5% | -0.6 | / | 4.7 | -1.6%
COc1cc(C(=O)NC(=S)N(C)Cc2ccccc2)cc(OC)c1OC | 0.562µM* | 3.55µM* | 5.4 | -0.7% | -10.0 | -4.3%
C=CCOc1ccc(CNn2cn[nH]c2=S)cc1OC | -27.1% | 9.0% | 1.7 | 0.8% | 1.8 | -8.4%
S=c1[nH]nc(-c2ccncc2)n1/N=C/C(Cl)=C\c1ccccc1 | ? | ? | -16.0 | -4.7% | / | 4.4%
CCCOC(=O)c1ccc(Oc2c(-c3ccc(OCC)cc3O)n[nH]c2C)cc1 | -8.4% | -4.4% | -9.3 | -0.3% | 6.6 | 0.6%
C=CCNC(=S)NC(=O)c1oc2ccccc2c1C | 6.31µM* | ? | -3.5 | -0.2% | 3.5 | 10.0%
Cc1cccc(NC(=S)NC(NC(=O)OCc2ccccc2)C(Cl)(Cl)Cl)c1 (stereo unspecified) | 11.2µM* | ? | -0.6 | 0.4% | 8.1 | -0.7%
C/C(=N\Nc1c(Cl)c(Cl)nc(C(=O)O)c1Cl)c1ccc(O)cc1 | -9.9% | -6.0% | -66.6* | / | ? | -3.1%
CCOc1ccc(NC(=S)N=Nc2c(O)[nH]c3ccccc23)cc1 | 2.24µM* | 5.01µM* | ? | -27.6% | ? | 22.4%
COc1ccc(OC)c(CNC(=O)CCn2c(=O)c3cccn3c3ccc(F)cc32)c1 | -6.9% | 0.1% | 6.6 | / | 8.0 | -4.3%
CCN(CC)CCCNc1nc2ccccc2c2[nH]c3ccc(OC)cc3c12 | / | / | ? | / | -74.8* | /
COC(=O)c1ccc(C(=O)NC(=S)Nc2nc3c(s2)CC(C)CC3)cc1 (stereo unspecified) | 1µM* | 2µM* | 3.6 | -0.2% | 3.4 | -16.7%
COc1cccc(-c2oc3c(c2C(=O)OCCN(C)C)C(O)CCC3)c1 (stereo unspecified) | / | / | -5.8 | / | 5.3 | /
COc1ccc(OC)c(/C=C/C(=O)Oc2ccc(C(C)=O)cc2)c1 | -8.0% | -13.0% | -23.3 | / | -88.3* | 16.9%
CC(c1nccs1)N(C)c1nc2nonc2nc1NC1CC1 (stereo unspecified) | -11.9% | 6.3% | 5.1 | -0.4% | 5.8 | 2.8%
CC(C)(C)n1cn[nH]c1=S | 11.2µM* | -12.7% | 1.0 | 2.5% | -0.4 | 1.3%
COc1ccc(C(=O)Nc2ccc(S(=O)(=O)N(C)c3ccccc3)cc2)cc1 | / | / | -9.2 | / | -1.6 | /
CCOc1ccc(-c2nnc(NC(=O)C3CCCC3)o2)cc1 | 8.91µM* | ? | -24.5 | / | -21.9 | 1.9%
Cc1ccc([N+](=O)[O-])cc1NC(=S)NC(=O)C(C)(C)C | ? | 5.0% | -5.5 | 1.3% | -4.0 | ?
NC1(C(=O)O)C[C@H](C(=O)O)[C@H](C(=O)O)C1 (stereo partly specified) | 15.2% | -6.2% | / | 11.9% | / | /
Cc1ccc(C(=O)OC[C@H]2O[C@H](Cl)C[C@@H]2OC(=O)c2ccc(C)cc2)cc1 | 22.5% | -10.6% | / | 8.2% | / | /
CC(C)CC(=O)NC(=S)Nc1ccc(CN2CCOCC2)cc1 | 4.47µM* | 11.2% | -6.7 | 2.1% | 7.3 | -1.1%
CCn1c(O)c(N=NC2=NC(=O)CS2)c2ccccc21 | 10µM* | ? | 3.2 | -10.1% | -0.5 | ?
COc1cccc(C(O)c2nc(-c3cnn(C)c3)cs2)c1 (stereo unspecified) | / | / | 1.8 | / | -4.1 | /
SMILES | RORg inh | Gal4-VP16 FLuc | Six1-Eya2 inh | CBFb RUNX1 block | CtBP-E1A blk | MBNL1 CUG block
CC1CCCN(C(=O)c2ccc3c(=O)n(Cc4ccc5c(c4)OCO5)c(=S)[nH]c3c2)C1 (stereo unspecified) | 7.94µM* | ? | -11.5 | -1.2% | -7.4 | -1.2%
COC(=O)c1[nH]c2ccccc2c1NC(=O)c1ccccc1[N+](=O)[O-] | 18.0% | -5.8% | 3.6 | -7.1% | -0.1 | ?
CNC(=S)NCCc1ccccc1 | -31.8% | 13.6% | -2.7 | 6.5% | -0.3 | -4.4%
CCOc1ccc(-c2n[nH]c(=S)c3ccccc23)cc1 | 7.08µM* | 10µM* | -13.4 | / | -19.3 | 42.2%
CS(=O)(=O)c1cnc2c(S(=O)(=O)c3ccccc3)cnn2c1N | 13.6% | 7.9% | -10.4 | 3.8% | 5.8 | 6.6%
COc1ccccc1CNc1ncncc1-c1ccccc1C(F)(F)F | 0.4% | 4.2% | / | / | / | /
CSc1nnc(NC(=O)c2nc(S(=O)(=O)Cc3ccccc3F)ncc2Cl)s1 | 15.8µM* | 10µM* | -21.5 | / | -2.1 | 10.4%
COc1cc(O)c2c(=O)cc(-c3ccc(OC)c(-c4c(O)cc(O)c5c(=O)cc(-c6ccc(O)cc6)oc45)c3)oc2c1 | ? | ? | / | -11.3% | / | /
COc1cccc2sc(NNC(=O)COc3ccccc3)nc12 | 4.47µM* | -19.1% | 0.2 | -0.4% | / | 31.6%
CC(C)(C)[C@@H]1C=C(C(=O)O)[C@H](c2ccc(Cl)cc2)N1S(=O)(=O)c1ccccc1 | / | / | 2.9 | / | -21.4 | /
N/C(Cn1cncn1)=N\NC(=O)C(=O)Nc1ccc(Cl)cc1Cl | 10µM* | ? | -22.0 | -4.0% | -23.0 | -1.7%
S=C(c1ccco1)N1CCOCC1 | / | / | 0.6 | / | 9.3 | /
NC(=O)c1ccccc1N/C=C/C(=O)c1ccc(F)cc1 | 0.562µM* | ? | -11.0 | 1.3% | / | ?
S=C(NCCN1CCOCC1)Nc1ccc(Cl)cc1Cl | -28.6% | 8.5% | -0.6 | 0.4% | -1.7 | -5.8%
O=C(Nc1ccccc1Cl)NC1CCCCCCC1 | 35.4% | ? | 9.9 | / | 9.5 | 2.5%
Cc1ccc(S(=O)(=O)N(Cc2cccc(Cl)c2)C(=O)N2CCN(C)CC2)cc1 | / | / | 9.5 | / | -20.2 | /
Nc1ccc(-n2cc(-c3ccccc3)[nH]c2=S)cc1 | 8.91µM* | ? | -7.5 | / | -4.0 | -5.5%
C/C(=N/Nc1nc(C)cc(C)n1)c1ccc(Br)cc1 | 7.94µM* | 7.94µM* | -3.8 | / | 1.3 | 16.6%
C/C(CC(=O)Nc1ccc(N(C)C)cc1)=N\NC(=O)c1ccc([N+](=O)[O-])cc1Cl | ? | ? | -14.7 | 0.1% | 3.5 | ?
c1cn(-c2ncnc3ccc(-c4ccoc4)cc23)cn1 | 4.47µM* | ? | / | / | / | /
CS(=O)(=O)N1CCC2(CC1)CN(c1ccccn1)C2 | 38.1% | 2.3% | / | / | / | /
O=C(Nc1ccc(F)cc1)NC1CCCCC1 | 4.2% | 1.0% | 5.8 | 8.4% | -6.5 | 1.2%
Cc1ccc2oc(-c3cccc(NC(=S)NC(=O)c4cccs4)c3)nc2c1 | -43.1% | 17.4% | 9.0 | 1.4% | -4.6 | /
COc1ccccc1NC(=S)NC(=O)CC(C)C | 2.24µM* | 12.6µM* | -9.7 | 1.3% | 2.3 | 0.1%

Bioassay records from PubChem BioAssay.
